Results taken from PubChem BioAssay.
The source made the active and inactive calls.

Test: basal MM1S mitochondrial membrane potential changes, profiling panel, cell-based, JC-1 fluorescence, 24 h, 100 nL compound (AID 1170)
Conditions: higher = more signal
Note: test concentration not given here.

| Compound | z-score |
| --- | --- |
| COc1ccc(C#Cc2ccc3c(c2)[C@]2(C(=O)N3)[C@H](C(=O)O)[C@H]3C(=O)O[C@H](c4ccccc4)[C@H](c4ccccc4)N3[C@@H]2c2ccccc2OCCO)cc1 | -1.3 |
| COc1ccc(CCNC(=O)[C@@H]2c3ccccc3C(=O)N(Cc3ccccc3OC)[C@H]2c2ccc(CO)cc2)cc1 | -0.42 |
| C=CCC(OC(C)=O)[C@@H]1[C@@H](N(Cc2cccc3ccccc23)C(=O)Cc2ccc(OC)cc2)c2cc(OCCCO)ccc2N1C(=O)Cc1ccc2ccccc2c1 (stereo not given in full) | 0.0724 |
| CC(C)(C)OC(=O)CC[C@@]1(C(=O)NCCN2CCOCC2)N=C(c2ccc(OCCCO)cc2)O[C@@H]1c1ccccc1CN=[N+]=[N-] | -0.586 |
| CC(C)NC(=O)[C@@]1(C)c2ccccc2C(=O)N(Cc2ccccc2)[C@H]1c1ccc(CO)cc1 | 1.02 |
| CN(C)c1ccc(C(O)C2C=CC3C(=O)N(Cc4ccccc4)C(=O)C3N2n2cnnc2)cc1 (stereo not given) | 1.23 |
| COc1ccc(C(=O)Nc2ccc(CN3C(=O)[C@@]4(O[C@@H](CCn5cc(CCO)nn5)[C@H]([Si](C)(C)c5ccc(OC)cc5)[C@H]4C)c4ccccc43)cc2)cc1 | -2.22 |
| CC(C)C[C@H]1NC(=O)C([C@@H](C)OCc2ccccc2)NC(=O)[C@@]23C(=O)N[C@@H](Cc4ccccc4)C2[C@H](C)[C@@]2(C)O[C@H]2C3/C=C/C/C=C\CNC1=O (stereo not given in full) | 0.277 |
| COc1ccc([Si](C)(C)[C@@H]2[C@@H](CC(=O)N3CCC[C@H]3CO)O[C@]3(C(=O)N(Cc4cccc(N5CCCCC5=O)c4)c4ccccc43)[C@H]2C)cc1 | -1.47 |
| CO[C@H]1O[C@H](CO)[C@@H](OC(=O)Nc2ccccc2-c2ccccc2)[C@H](OC(=O)Nc2ccccc2)[C@H]1OC(=O)Nc1ccccc1 | -0.558 |
| CCCCC(O)C1C=CC2C(=O)N(c3ccccc3)C(=O)C2N1Nc1ccc([N+](=O)[O-])cc1 (stereo not given) | -0.745 |
| C=CCNC(=O)[C@@H]1[C@H]2C(=O)O[C@H](c3ccccc3)[C@H](c3ccccc3)N2[C@H](c2ccc(OCCO)cc2)[C@@]12C(=O)Nc1ccc(C#CC3(O)CCCCCC3)cc12 | -0.962 |
| CN1C(=O)C2C(C1=O)C1C=C(c3ccc(CO)cc3)C2C(C2CC2)N1C (stereo not given) | -0.0509 |
| COC(=O)[C@@]1(Cc2ccc(F)cc2)[C@H]2c3cc(C(=O)N4CCCC4)n(Cc4ccccn4)c3C[C@H]2CN1C(=O)c1ccccc1 | -1.65 |
| NC(=O)N1C(=O)C2C(C1=O)C1C=C(CCCO)C2C(c2ccc(CN3CCCC3)cc2)N1Cc1cc2c(cc1Br)OCO2 (stereo not given) | 0.322 |
| CCCCN1CC=CC23O[C@@H]4/C=C\CCCOC(=O)C4[C@H]2C(=O)N(C(CO)C(C)C)[C@@H]3C1=O (stereo not given in full) | -0.608 |
| O=C1O[C@H](c2ccccc2)[C@H](c2ccccc2)N2[C@H]1[C@@H](C(=O)N1CCN(c3ncccn3)CC1)[C@]1(C(=O)Nc3ccc(C#CCCO)cc31)[C@H]2c1ccc(O)cc1 | -0.0233 |
| O=C1NC(=O)C2C1C=CC(C(O)c1ccc([N+](=O)[O-])cc1)N2Nc1ccccn1 (stereo not given) | 0.339 |
| O=C1C2C=CC(C(O)c3ccc([N+](=O)[O-])cc3)N(Nc3ccccc3F)C2C(=O)N1c1ccccc1 (stereo not given) | -0.127 |
| COc1ccc([Si](C)(C)[C@@H]2[C@@H](CC(=O)N(CCO)Cc3ccccc3)O[C@]3(C(=O)N(Cc4ccc(I)cc4)c4ccccc43)[C@H]2C)cc1 | -0.732 |
| CN1C(=O)C2C(C1=O)C1C=C(CCCO)C2C(C2CC2)N1Cc1cccc(OC(F)(F)F)c1 (stereo not given) | 0.389 |
| CCOC(=O)C[C@H]1[C@H](OC(=O)c2cc3ccccc3oc2=O)[C@@H](NC(=O)CC(C)C)c2cc(OCCCO)ccc2N1C(=O)Cc1ccc(OC)cc1 | 0.328 |
| NC(=O)N1C(=O)C2C(C1=O)C1C=C(CCCO)C2C(C2CC2)N1Cc1sc2ccccc2c1Cl (stereo not given) | 0.193 |
| COCCn1c(C(=O)N(C)C)cc2c1C[C@H]1CN(C(=O)c3ccccc3)[C@@](Cc3ccc(OC)cc3)(C(=O)OC)[C@@H]21 | -1.52 |

Test: A549 lung cancer cell viability effects, profiling panel, resazurin fluorescence, 24 h, PK04 Diversity Set (AID 1171)
Conditions: higher = more signal, called active from +8 up or from −8 down

| Compound | z-score |
| --- | --- |
| CCCNC(=O)[C@@]1(Sc2ccc(C)cc2)CC(=O)N(Cc2ccccc2Cl)[C@@H]1c1ccc(CO)cc1I | 0.204 (inactive) |
| C=CCN1Cc2ccccc2[C@H]2OC(c3ccc(OCCCO)cc3)=N[C@@]2(CCS(=O)(=O)c2ccccc2)C1=O | 0.0687 (inactive) |
| [N-]=[N+]=Nc1ccccc1C[C@]1(C(=O)N2CCOCC2)N=C(c2ccc(OCCCO)cc2)O[C@H]1c1ccccc1N=[N+]=[N-] | -2.16 (inactive) |
| C[C@]1(C(=O)O)c2ccccc2C(=O)N(Cc2cc(F)cc(C(F)(F)F)c2)[C@H]1c1ccc(CO)cc1 | 1.27 (inactive) |
| CC(C)c1nc2cc(Br)ccc2c(=O)o1 | 0.0924 (inactive) |
| CN(C)CCCC[C@@H]1NC(=O)[C@H]2C[C@@H](C(=O)O)[C@@H](c3ccc(O)cc3)N2C1=O | -0.569 (inactive) |
| CN1C(=O)C2C(C3CC3)C=C3CN(Cc4cccc(Cl)c4)[C@@H]([C@@H](O)Cc4ccccc4)C3C2C1=O (stereo not given in full) | 0.43 (inactive) |
| C=CCC(OC(C)=O)[C@@H]1[C@@H](N(Cc2ccc(-c3cccc(C(F)(F)F)c3)o2)C(=O)c2ccc(-c3ccccc3)cc2)c2cc(OCCCO)ccc2N1C(=O)c1ccc2ccccc2c1 (stereo not given in full) | 0.919 (inactive) |
| CCCCC(O)C1C=CC2C(=O)N(c3ccccc3)C(=O)C2N1Nc1ccc(C#N)cc1 (stereo not given) | -0.151 (inactive) |
| NC(=O)N1C(=O)C2C(C1=O)C1C=C(CCCO)C2C(c2ccc(CN3CCCC3)cc2)N1Cc1sc2ccccc2c1Cl (stereo not given) | -0.301 (inactive) |
| CC(C)=CCCC(C)=CC(O)C1C=CC2C(=O)NC(=O)C2N1Nc1ccccn1 (stereo not given) | -1.39 (inactive) |
| Cc1ccc(S[C@]2(C(=O)NCCCN(C)C)CC(=O)N(C3Cc4ccccc4C3)[C@@H]2c2ccc(CO)cc2I)cc1 | 0.471 (inactive) |
| COc1ccc(C#Cc2ccc3c(c2)[C@]2(C(=O)N3)[C@H](C(=O)O)[C@H]3C(=O)O[C@H](c4ccccc4)[C@H](c4ccccc4)N3[C@@H]2c2ccccc2OCCO)cc1 | -0.435 (inactive) |
| COc1ccc(CCNC(=O)[C@@H]2c3ccccc3C(=O)N(Cc3ccccc3OC)[C@H]2c2ccc(CO)cc2)cc1 | 1.58 (inactive) |
| C=CCC(OC(C)=O)[C@@H]1[C@@H](N(Cc2cccc3ccccc23)C(=O)Cc2ccc(OC)cc2)c2cc(OCCCO)ccc2N1C(=O)Cc1ccc2ccccc2c1 (stereo not given in full) | 0.719 (inactive) |
| CC(C)(C)OC(=O)CC[C@@]1(C(=O)NCCN2CCOCC2)N=C(c2ccc(OCCCO)cc2)O[C@@H]1c1ccccc1CN=[N+]=[N-] | 0.973 (inactive) |
| CC(C)NC(=O)[C@@]1(C)c2ccccc2C(=O)N(Cc2ccccc2)[C@H]1c1ccc(CO)cc1 | -0.268 (inactive) |
| CN(C)c1ccc(C(O)C2C=CC3C(=O)N(Cc4ccccc4)C(=O)C3N2n2cnnc2)cc1 (stereo not given) | -1.04 (inactive) |

| Compound | z-score |
| --- | --- |
| COc1ccc(C(=O)Nc2ccc(CN3C(=O)[C@@]4(O[C@@H](CCn5cc(CCO)nn5)[C@H]([Si](C)(C)c5ccc(OC)cc5)[C@H]4C)c4ccccc43)cc2)cc1 | -3.31 (inactive) |
| CC(C)C[C@H]1NC(=O)C([C@@H](C)OCc2ccccc2)NC(=O)[C@@]23C(=O)N[C@@H](Cc4ccccc4)C2[C@H](C)[C@@]2(C)O[C@H]2C3/C=C/C/C=C\CNC1=O (stereo not given in full) | 0.154 (inactive) |
| COc1ccc([Si](C)(C)[C@@H]2[C@@H](CC(=O)N3CCC[C@H]3CO)O[C@]3(C(=O)N(Cc4cccc(N5CCCCC5=O)c4)c4ccccc43)[C@H]2C)cc1 | -1.6 (inactive) |
| CO[C@H]1O[C@H](CO)[C@@H](OC(=O)Nc2ccccc2-c2ccccc2)[C@H](OC(=O)Nc2ccccc2)[C@H]1OC(=O)Nc1ccccc1 | -3.34 (inactive) |
| CCCCC(O)C1C=CC2C(=O)N(c3ccccc3)C(=O)C2N1Nc1ccc([N+](=O)[O-])cc1 (stereo not given) | 0.113 (inactive) |
| C=CCNC(=O)[C@@H]1[C@H]2C(=O)O[C@H](c3ccccc3)[C@H](c3ccccc3)N2[C@H](c2ccc(OCCO)cc2)[C@@]12C(=O)Nc1ccc(C#CC3(O)CCCCCC3)cc12 | 0.355 (inactive) |
| CN1C(=O)C2C(C1=O)C1C=C(c3ccc(CO)cc3)C2C(C2CC2)N1C (stereo not given) | -0.694 (inactive) |
| COC(=O)[C@@]1(Cc2ccc(F)cc2)[C@H]2c3cc(C(=O)N4CCCC4)n(Cc4ccccn4)c3C[C@H]2CN1C(=O)c1ccccc1 | -1.75 (inactive) |
| NC(=O)N1C(=O)C2C(C1=O)C1C=C(CCCO)C2C(c2ccc(CN3CCCC3)cc2)N1Cc1cc2c(cc1Br)OCO2 (stereo not given) | -0.855 (inactive) |
| CCCCN1CC=CC23O[C@@H]4/C=C\CCCOC(=O)C4[C@H]2C(=O)N(C(CO)C(C)C)[C@@H]3C1=O (stereo not given in full) | -0.61 (inactive) |
| O=C1O[C@H](c2ccccc2)[C@H](c2ccccc2)N2[C@H]1[C@@H](C(=O)N1CCN(c3ncccn3)CC1)[C@]1(C(=O)Nc3ccc(C#CCCO)cc31)[C@H]2c1ccc(O)cc1 | 1.59 (inactive) |
| O=C1NC(=O)C2C1C=CC(C(O)c1ccc([N+](=O)[O-])cc1)N2Nc1ccccn1 (stereo not given) | -0.0648 (inactive) |
| O=C1C2C=CC(C(O)c3ccc([N+](=O)[O-])cc3)N(Nc3ccccc3F)C2C(=O)N1c1ccccc1 (stereo not given) | -0.364 (inactive) |
| COc1ccc([Si](C)(C)[C@@H]2[C@@H](CC(=O)N(CCO)Cc3ccccc3)O[C@]3(C(=O)N(Cc4ccc(I)cc4)c4ccccc43)[C@H]2C)cc1 | -2.88 (inactive) |
| CN1C(=O)C2C(C1=O)C1C=C(CCCO)C2C(C2CC2)N1Cc1cccc(OC(F)(F)F)c1 (stereo not given) | -0.0655 (inactive) |
| CCOC(=O)C[C@H]1[C@H](OC(=O)c2cc3ccccc3oc2=O)[C@@H](NC(=O)CC(C)C)c2cc(OCCCO)ccc2N1C(=O)Cc1ccc(OC)cc1 | -0.546 (inactive) |
| NC(=O)N1C(=O)C2C(C1=O)C1C=C(CCCO)C2C(C2CC2)N1Cc1sc2ccccc2c1Cl (stereo not given) | 1.09 (inactive) |
| COCCn1c(C(=O)N(C)C)cc2c1C[C@H]1CN(C(=O)c3ccccc3)[C@@](Cc3ccc(OC)cc3)(C(=O)OC)[C@@H]21 | -0.437 (inactive) |
